# According to the supplement of paper PMC3342239:
# Counter-ions that a name gives are not always drawn.
# Test system: Saccharomyces cerevisiae
# Assay: fraction of cells in G1 phase (DNA content, flow cytometry); higher = more cells with unreplicated DNA (G1 delay)
# Conditions: temperature: 30 C; YPD; JTY2953 pdr5 snq2 (sensitized); drug added to: cultures diluted from stationary phase; 6-7 h
# Outline: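 S. cerevisiae grown in YPD at 30°C was exposed to library drugs. In one setup, overnight sensitized JTY2953 cultures were diluted 1∶200, given a final 20 µg/ml and fixed after 6–7 h, while other runs dosed dividing JTY2953 with fixation 6 h later or BY4741 with fixation 4.33 h later. Cells were ethanol-fixed, stained with SYTOX Green and analysed by flow cytometry at 10,000 events. The G1 fraction is the area of the Dean-Jett-Fox G1 peak divided by the summed G1 and G2/M areas.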
row,SMILES,fraction of cells in G1 phase
1,NC(=O)N1c2ccccc2CC(=O)c2ccccc21 [Oxcarbazepine] (79.2785 µM),0.503
2,CCCc1nn(C)c2c(=O)[nH]c(-c3cc(S(=O)(=O)N4CCN(C)CC4)ccc3OCC)nc12 [Sildenafil] (42.142 µM),0.503
3,N=C(N)N/N=C/c1c(Cl)cccc1Cl [Guanabenz acetate] (86.548 µM),0.488
4,Cc1cn([C@H]2C[C@H](N=[N+]=[N-])[C@@H](CO)O2)c(=O)[nH]c1=O [3'-azido-3'-deoxythymidine] (74.8374 µM),0.488
5,C[C@]12CC[C@@H]3c4ccc(O)cc4CC[C@H]3[C@@H]1CC[C@@H]2O [Estradiol] (73.4239 µM),0.58
6,CC#CCC(C)[C@H](O)/C=C/[C@@H]1[C@H]2C/C(=C/CCCC(=O)O)C[C@H]2C[C@H]1O (stereo partly drawn) [Iloprost] (55.4788 µM),0.481
7,CCN1CCN(C(=O)N[C@@H](C(=O)N[C@@H]2C(=O)N3[C@@H]2SC(C)(C)[C@@H]3C(=O)O)c2ccccc2)C(=O)C1=O [Piperacillin] (38.6425 µM),0.462
8,CN(C)C(=N)NC(=N)N [Metformin] (154.84 µM),0.516
9,Nc1nc(O)c2ncn(CCC(CO)CO)c2n1 [Penciclovir] (78.9694 µM),0.461
10,CC(C)(C)NC(=O)[C@H]1CC[C@H]2[C@@H]3CC[C@H]4NC(=O)C=C[C@]4(C)[C@H]3CC[C@]12C [Finasteride] (53.6833 µM),0.558
11,O=C(CCCCCCC(=O)Nc1ccccc1)NO [Vorinostat] (75.6716 µM),0.482
12,CC1Cc2ccccc2N1NC(=O)c1ccc(Cl)c(S(N)(=O)=O)c1 (stereo not drawn) [Indapamide] (54.6685 µM),0.511
13,CC(CCc1ccc(O)cc1)NCCc1ccc(O)c(O)c1 (stereo not drawn) [Dobutamine HCl] (66.3594 µM),0.528
14,COc1cc(CNC(=O)CCCC/C=C/C(C)C)ccc1O [Capsaicin] (65.4834 µM),0.556
15,COCCOC(=O)C1=C(C)NC(C)=C(C(=O)OC(C)C)C1c1cccc([N+](=O)[O-])c1 (stereo not drawn) [Nimodipine] (47.7954 µM),0.521
16,COc1cc(Cc2cnc(N)nc2N)cc(OC)c1OC [Trimethoprim] (68.8884 µM),0.486
17,CC1CNc2c(cccc2S(=O)(=O)N[C@@H](CCCNC(=N)N)C(=O)N2CC[C@@H](C)C[C@@H]2C(=O)O)C1 (stereo partly drawn) [Argatroban] (39.3202 µM),0.487
18,CCOC(=O)[C@H](CCc1ccccc1)N[C@@H](C)C(=O)N1[C@H](C(=O)O)C[C@@H]2CCC[C@@H]21 [Ramipril] (48.0167 µM),0.482
19,COC(=O)[C@@H]1[C@H]2C[C@H]3c4[nH]c5ccccc5c4CCN3C[C@@H]2CC[C@@H]1O [Yohimbine HCl] (51.164 µM),0.524

row,SMILES,fraction of cells in G1 phase
1,CC[C@H]1OC(=O)[C@H](C)[C@@H](O[C@H]2C[C@@](C)(OC)[C@@H](O)[C@H](C)O2)[C@H](C)[C@@H](O[C@@H]2O[C@H](C)C[C@H](N(C)C)[C@H]2O)[C@](C)(O)C[C@@H](C)/C(=N\OCOCCOC)[C@H](C)[C@@H](O)[C@]1(C)O [Roxithromycin] (23.8929 µM),0.472
2,COc1cc2c(cc1OC)C(=O)C(CC1CCN(Cc3ccccc3)CC1)C2 (stereo not drawn) [Donepezil HCl] (48.0769 µM),0.515
3,CCN1CCCC1CNC(=O)c1cc(S(=O)(=O)CC)c(N)cc1OC (stereo not drawn) [Amisulpride] (54.1272 µM),0.471
4,N=C(N)NC(=O)c1nc(Cl)c(N)nc1N [Amiloride] (75.1597 µM),0.516
5,CC(=O)OCC(=O)NCCCOc1cccc(CN2CCCCC2)c1 [Roxatidine acetate HCl] (57.3977 µM),0.461
6,COc1ccnc(C[S+]([O-])c2nc3cc(OC(F)F)ccc3[nH]2)c1OC (stereo not drawn) [Pantoprazole] (52.168 µM),0.484
7,O=c1[nH]c(=O)n(C2CCCO2)cc1F (stereo not drawn) [Ftorafur] (99.9146 µM),0.512
8,O=C1CCC(N2C(=O)c3ccccc3C2=O)C(=O)N1 (stereo not drawn) [Thalidomide] (77.4486 µM),0.464
9,CCCCn1c(=O)c2c(ncn2CC(C)=O)n(CCCC)c1=O [Denbufylline] (62.423 µM),0.517
10,CC(C)NCC(O)COc1cccc2[nH]ccc12 (stereo not drawn) [Pindolol] (80.5387 µM),0.515
11,COc1cc2ncnc(Nc3ccc(F)c(Cl)c3)c2cc1OCCCN1CCOCC1 [Gefitinib] (44.7514 µM),0.535
12,O=C(NCCNCC(O)COc1ccc(O)cc1)N1CCOCC1 (stereo not drawn) [Xamoterol hemifumarate] (58.9284 µM),0.518
13,CCOC(=O)C1=C[C@]2(CC)CCCN3CCc4c(n1c1ccccc41)[C@@H]32 [Vinpocetine] (57.0671 µM),0.439
14,CC[C@]1(O)C[C@@H]2CN(CCc3c([nH]c4ccccc34)[C@@](C(=O)OC)(c3cc4c(cc3OC)N(C)[C@H]3[C@@](O)(C(N)=O)[C@H](O)[C@]5(CC)C=CCN6CC[C@]43[C@@H]65)C2)C1 [Vindesine] (26.5271 µM),0.478
15,CCC[C@@H]1C[C@@H](C(=O)N[C@@H]([C@H]2O[C@H](SC)[C@H](O)[C@@H](O)[C@H]2O)[C@H](C)Cl)N(C)C1 [Clindamycin HCl] (47.0598 µM),0.505
16,CC[C@H]1OC(=O)[C@H](C)[C@@H](O[C@H]2C[C@@](C)(OC)[C@@H](O)[C@H](C)O2)[C@H](C)[C@@H](O[C@@H]2O[C@H](C)C[C@H](N(C)C)[C@H]2O)[C@](C)(OC)C[C@@H](C)C(=O)[C@H](C)[C@@H](O)[C@]1(C)O [Clarithromycin] (26.7389 µM),0.489
17,CN(C)C(=O)C(CCN1CCC(O)(c2ccc(Cl)cc2)CC1)(c1ccccc1)c1ccccc1 [Loperamide] (38.9864 µM),0.512
18,CC(C(=O)O)c1cccc(Oc2ccccc2)c1 (stereo not drawn) [Fenoprofen] (82.5501 µM),0.502
19,CC(C)(C)NC[C@H](O)COc1nsnc1N1CCOCC1 [Timolol maleate (s)] (63.2061 µM),0.499
